From paper doi:10.1101/2024.03.05.583629 come the findings set out here.

Chain of pT7_6His-AlfaTag-HOXD13 (P35453 263-343): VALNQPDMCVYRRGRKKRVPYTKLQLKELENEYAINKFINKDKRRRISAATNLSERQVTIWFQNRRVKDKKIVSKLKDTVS

The test has as its target pT7_6His-AlfaTag-HOXD13 (human, UniProt P35453 263-343). The experiment in a line: PADIT-seq. The following applies: dsDNA, one strand shown.
In the case of “CTCGAGGATATCAAGATCTGGCCTCGGCTTTTTAATAGGAACCTCTAGCTAGCCGACTCACTATAGGGATAATCGCCCTGAGCAAAGACC”, the binding signal turned out to be 2.75 ± 0.0795 log2FC.
Take “CTCGAGGATATCAAGATCTGGCCTCGGCCTTGTAAAAGGAACCTCTAGCTAGCCGACTCACTATAGGGATAATCGCCCTGAGCAAAGACC”: the binding signal is 2.9 ± 0.088 log2FC.
In the case of “CTCGAGGATATCAAGATCTGGCCTCGGCCGCCCAGCCGGAACCTCTAGCTAGCCGACTCACTATAGGGATAATCGCCCTGAGCAAAGACC” it was -0.832 ± 0.147 log2FC; in that of “CTCGAGGATATCAAGATCTGGCCTCGGCTTGCTAAAAGGAACCTCTAGCTAGCCGACTCACTATAGGGATAATCGCCCTGAGCAAAGACC”, -0.271 ± 0.11 log2FC.
The same measure for “CTCGAGGATATCAAGATCTGGCCTCGGCATTTTAAAGGGAACCTCTAGCTAGCCGACTCACTATAGGGATAATCGCCCTGAGCAAAGACC”: 2.62 ± 0.0783 log2FC; for “CTCGAGGATATCAAGATCTGGCCTCGGCATTTTAGCAGGAACCTCTAGCTAGCCGACTCACTATAGGGATAATCGCCCTGAGCAAAGACC”: 0.721 ± 0.101 log2FC.
“CTCGAGGATATCAAGATCTGGCCTCGGCGTTTTACCTGGAACCTCTAGCTAGCCGACTCACTATAGGGATAATCGCCCTGAGCAAAGACC” came in with a binding signal of -0.352 ± 0.118 log2FC.
Sequence “CTCGAGGATATCAAGATCTGGCCTCGGCCCAGTAAAAGGAACCTCTAGCTAGCCGACTCACTATAGGGATAATCGCCCTGAGCAAAGACC” showed a binding signal of 2.32 ± 0.0885 log2FC.
“CTCGAGGATATCAAGATCTGGCCTCGGCCGCTGACGCGGAACCTCTAGCTAGCCGACTCACTATAGGGATAATCGCCCTGAGCAAAGACC” came in with a binding signal of -0.995 ± 0.158 log2FC.
For the sequence “CTCGAGGATATCAAGATCTGGCCTCGGCATTTTATCGGGAACCTCTAGCTAGCCGACTCACTATAGGGATAATCGCCCTGAGCAAAGACC”, the binding signal was determined as 1.85 ± 0.0758 log2FC.
“CTCGAGGATATCAAGATCTGGCCTCGGCGCGTACGCGGGAACCTCTAGCTAGCCGACTCACTATAGGGATAATCGCCCTGAGCAAAGACC” returned a binding signal of -1.05 ± 0.139 log2FC.
As to “CTCGAGGATATCAAGATCTGGCCTCGGCTGTTTAAAAGGAACCTCTAGCTAGCCGACTCACTATAGGGATAATCGCCCTGAGCAAAGACC”, the binding signal is 1.97 ± 0.0666 log2FC.
“CTCGAGGATATCAAGATCTGGCCTCGGCTTTTTAAATGGAACCTCTAGCTAGCCGACTCACTATAGGGATAATCGCCCTGAGCAAAGACC” displayed a binding signal of 1.81 ± 0.0949 log2FC.
“CTCGAGGATATCAAGATCTGGCCTCGGCGCGTGGCAGGGAACCTCTAGCTAGCCGACTCACTATAGGGATAATCGCCCTGAGCAAAGACC” displayed a binding signal of -0.958 ± 0.118 log2FC.
Regarding “CTCGAGGATATCAAGATCTGGCCTCGGCAAGCTAAAAGGAACCTCTAGCTAGCCGACTCACTATAGGGATAATCGCCCTGAGCAAAGACC”, the binding signal was -0.784 ± 0.107 log2FC.
“CTCGAGGATATCAAGATCTGGCCTCGGCAACGTAAAAGGAACCTCTAGCTAGCCGACTCACTATAGGGATAATCGCCCTGAGCAAAGACC” registered a binding signal of 0.751 ± 0.0928 log2FC.
As for “CTCGAGGATATCAAGATCTGGCCTCGGCGAACTAAAAGGAACCTCTAGCTAGCCGACTCACTATAGGGATAATCGCCCTGAGCAAAGACC”, the binding signal was -0.56 ± 0.0894 log2FC.
The sequence “CTCGAGGATATCAAGATCTGGCCTCGGCTTAGTAAAAGGAACCTCTAGCTAGCCGACTCACTATAGGGATAATCGCCCTGAGCAAAGACC” yielded a binding signal of 1.23 ± 0.0947 log2FC.
In turn, “CTCGAGGATATCAAGATCTGGCCTCGGCATGGTAAAAGGAACCTCTAGCTAGCCGACTCACTATAGGGATAATCGCCCTGAGCAAAGACC” gave a binding signal of 1.03 ± 0.0704 log2FC.
With “CTCGAGGATATCAAGATCTGGCCTCGGCCTGGTAAAAGGAACCTCTAGCTAGCCGACTCACTATAGGGATAATCGCCCTGAGCAAAGACC”, the binding signal is 0.442 ± 0.0982 log2FC.
“CTCGAGGATATCAAGATCTGGCCTCGGCATGCTAAAAGGAACCTCTAGCTAGCCGACTCACTATAGGGATAATCGCCCTGAGCAAAGACC” came in with a binding signal of 0.0523 ± 0.0889 log2FC.
In the case of “CTCGAGGATATCAAGATCTGGCCTCGGCCTTTTAGATGGAACCTCTAGCTAGCCGACTCACTATAGGGATAATCGCCCTGAGCAAAGACC”, the binding signal came to 0.264 ± 0.0998 log2FC.
Sequence “CTCGAGGATATCAAGATCTGGCCTCGGCTGCTTAAAAGGAACCTCTAGCTAGCCGACTCACTATAGGGATAATCGCCCTGAGCAAAGACC” gave a binding signal of 0.659 ± 0.091 log2FC.
The sequence “CTCGAGGATATCAAGATCTGGCCTCGGCCCGCCACGCGGAACCTCTAGCTAGCCGACTCACTATAGGGATAATCGCCCTGAGCAAAGACC” came in with a binding signal of -1.05 ± 0.125 log2FC.
The same measure for “CTCGAGGATATCAAGATCTGGCCTCGGCTGATTAAAAGGAACCTCTAGCTAGCCGACTCACTATAGGGATAATCGCCCTGAGCAAAGACC”: 1.86 ± 0.0796 log2FC.
With “CTCGAGGATATCAAGATCTGGCCTCGGCTTACTAAAAGGAACCTCTAGCTAGCCGACTCACTATAGGGATAATCGCCCTGAGCAAAGACC”, the binding signal was 0.214 ± 0.111 log2FC.
In turn, “CTCGAGGATATCAAGATCTGGCCTCGGCTGGGTAAAAGGAACCTCTAGCTAGCCGACTCACTATAGGGATAATCGCCCTGAGCAAAGACC” had a binding signal of -0.514 ± 0.0905 log2FC.
The sequence “CTCGAGGATATCAAGATCTGGCCTCGGCGCGATAAAAGGAACCTCTAGCTAGCCGACTCACTATAGGGATAATCGCCCTGAGCAAAGACC” registered a binding signal of 1.22 ± 0.0747 log2FC.
“CTCGAGGATATCAAGATCTGGCCTCGGCGCGATAGCGGGAACCTCTAGCTAGCCGACTCACTATAGGGATAATCGCCCTGAGCAAAGACC” had a binding signal of -0.758 ± 0.131 log2FC.
